System: Vero E6 infected with SARS-CoV-2
Assay: inhibition of SARS-CoV-2 cytopathic effect; higher = more antiviral protection, active = above 15
Conditions: 48 h

Measured: inhibition of SARS-CoV-2 cytopathic effect

CN(C)C(=O)c1cc2cnc(Nc3ccc(N4CCNCC4)cn3)nc2n1C1CCCC1 [ribociclib]
inactive: 1 nM -0.57% | 8.33 nM -0.13% | 100 nM -0.03% | 833.33 nM -3.73% | 10000 nM -7.22%

NCC(=O)CCC(=O)O [5-aminolevulinic-acid]
inactive: 1 nM 1.18% | 8.33 nM 1.35% | 100 nM -3.53% | 833.33 nM -0.73% | 10000 nM 0.28%

CO[C@H]1C[C@H](O[C@H]2[C@H](C)O[C@@H](O[C@@H]3/C(C)=C/C[C@@H]4C[C@@H](C[C@]5(C=C[C@H](C)[C@@H](C6CCCCC6)O5)O4)OC(=O)[C@@H]4C=C(C)[C@@H](O)[C@H]5OC/C(=C\C=C\[C@@H]3C)[C@]54O)C[C@@H]2OC)O[C@@H](C)[C@@H]1O [doramectin]
inactive: 1 nM 0.81% | 8.33 nM 1.22% | 100 nM 1.24% | 833.33 nM 0.55% | 10000 nM 2.69%

CCc1nc(N)nc(N)c1-c1ccc(Cl)cc1 [pyrimethamine]
inactive: 1 nM 2.57% | 8.33 nM 3.29% | 100 nM 2.35% | 833.33 nM 1.69% | 10000 nM -1.07%

CCCC[C@H]1OC(=O)c2ccccc21 [butylphthalide]
inactive: 1 nM -2.11% | 8.33 nM -2.6% | 100 nM -0.12% | 833.33 nM 1.5% | 10000 nM 0.31%

CC(C)=CCc1c(O)cc(O)c2c(=O)c(O)c(-c3ccc(C(F)(F)F)cc3)oc12
inactive: 1 nM 2.04% | 8.33 nM 1.52% | 100 nM 3.93% | 833.33 nM 2.83% | 10000 nM 2.95%

COc1ccc(S(=O)(=O)Nc2cc(Cl)cc(Cl)c2OC)cc1N1CCNCC1
inactive: 1 nM -1.83% | 8.33 nM 1.03% | 100 nM 1.96% | 833.33 nM 5.17% | 10000 nM -2.32%

O=C(O)CCCCC(=O)O [adipic-acid]
inactive: 1 nM -3.52% | 8.33 nM -3% | 100 nM -0.01% | 833.33 nM -2.5% | 10000 nM -1.83%

Nc1ccc(C(=O)NCC(=O)O)cc1 [4-aminohippuric-acid]
inactive: 1 nM -2.16% | 8.33 nM -0.24% | 100 nM -0.14% | 833.33 nM 0.71% | 10000 nM -1.9%

CC(=O)C1=C(O)C=C2Oc3c(C(C)=O)c(O)c(C)c(O)c3C2(C)C1=O (stereo not drawn) [usniacin-(+)]
inactive: 1 nM 3.22% | 8.33 nM 2.31% | 100 nM 0.43% | 833.33 nM -1.14% | 10000 nM -4.03%

CC(C)CC(NC(=O)OCC1c2ccccc2-c2ccccc21)C(=O)O (stereo in doubt)
inactive: 1 nM 1.66% | 8.33 nM 2.4% | 100 nM 2.95% | 833.33 nM 3.51% | 10000 nM 0.68%

CCc1c2c(nc3ccc(OC(=O)N4CCC(N5CCCCC5)CC4)cc13)-c1cc3c(c(=O)n1C2)COC(=O)[C@]3(O)CC [irinotecan]
inactive: 1 nM -2.2% | 8.33 nM 1.89% | 100 nM 1.85% | 833.33 nM 1.56% | 10000 nM -0.23%

COc1ccc2nc(NC(=O)Nc3ccccc3)sc2c1 [frentizole]
inactive: 1 nM -3.36% | 8.33 nM 0.96% | 100 nM -1.31% | 833.33 nM -1.35% | 10000 nM 1.78%

COc1ccc(C(Cl)=C(c2ccc(OC)cc2)c2ccc(OC)cc2)cc1 [chlorotrianisene]
inactive: 1 nM -2.25% | 8.33 nM 0.16% | 100 nM -0.43% | 833.33 nM -2.65% | 10000 nM 5.78%

CCCCCCCCCCCCCCCCOc1nc2ccc(C)cc2c(=O)o1 [cetilistat]
inactive: 1 nM 2.2% | 8.33 nM 1.36% | 100 nM -0.06% | 833.33 nM 0.62% | 10000 nM 0.91%

C[C@H](N)C(=O)N[C@@]1(C(=O)O)C[C@@H](Sc2nnc[nH]2)[C@H]2[C@H](C(=O)O)[C@H]21
inactive: 1 nM -2.66% | 8.33 nM -4.35% | 100 nM -3.65% | 833.33 nM -1.13% | 10000 nM 0.56%

COc1ccc2[nH]c([S+]([O-])Cc3ncc(C)c(OC)c3C)nc2n1 (stereo not given) [tenatoprazole]
inactive: 1 nM -9.92% | 8.33 nM -12.8% | 100 nM -7.87% | 833.33 nM -11.3% | 10000 nM 2.26%

CC(C)(Sc1ccc(CCN(CCCCC2CCCCC2)C(=O)NC2CCCCC2)cc1)C(=O)O
inactive: 1 nM -11.4% | 8.33 nM -10% | 100 nM -5.76% | 833.33 nM -3.65% | 10000 nM -8.5%

O=C(Nc1cc(-c2ccccc2)nn1-c1ccccc1F)c1ccc([N+](=O)[O-])cc1
inactive: 1 nM -0.89% | 8.33 nM 1.45% | 100 nM 1.23% | 833.33 nM -3.16% | 10000 nM 2.79%

O=C(O)C(O)C(O)C(=O)O (stereo not given) [tartaric-acid]
inactive: 1 nM -3.77% | 8.33 nM -4.25% | 100 nM -5.86% | 833.33 nM -1.6% | 10000 nM -0.64%

CC(C)N(CCCNC(=O)Nc1ccc(C(C)(C)C)cc1)C[C@H]1O[C@@H](n2ccc3c(N)ncnc32)[C@H](O)[C@@H]1O
inactive: 1 nM 4.48% | 8.33 nM 2.04% | 100 nM 4.36% | 833.33 nM -0.49% | 10000 nM 0.43%

O=NN(CCCl)C(=O)NC1CCCCC1 [lomustine]
inactive: 1 nM -1.8% | 8.33 nM 1.26% | 100 nM 1.76% | 833.33 nM 2.26% | 10000 nM -0.14%
